# Measurements reported in PubChem BioAssay AID1159580 (chemical genetic matrix, 2015).
# About 2,000 (36%) of roughly 5,500 compounds were called active. About 18% were inconclusive and are not listed. The list shows a part of the results. A number with no mark means an inactive call. No stated cut-off is given here; in the data, active means normalized growth mostly below about 0.91 (no sharp cut-off); inconclusive means no clear call, values can overlap the other calls; inactive means mostly above about 0.92.
# Experiment: chemical genetic growth profiling, strain panel (AID 1159580);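 further: tested at 20 µM; growth read once vehicle control cultures reached saturation at 30 °C; 1 = growth at the plate median or of vehicle wells; lower values mean less growth of the strain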
# Details: S. cerevisiae deletion strains, growth OD
# [1] = locus YMR307W, strain GAS1, hits give low values
smiles,measurement,setting,value
Nc1nc2ccc(Cl)cc2c2nc(-c3ccco3)nn12,normalized growth,"locus YAL040C, strain CLN3, hits give low values",0.734 (active)
same,normalized growth,"locus YCL061C, strain MRC1 (second series), hits give low values",0.988
same,normalized growth,"locus YDR363W, strain ESC2, hits give low values",0.926
same,normalized growth,"locus YER002W, strain NOP16, hits give low values",0.74 (active)
same,normalized growth,[1],0.969
same,normalized growth,"locus YNL128W, strain TEP1, hits give low values",0.632 (active)
same,normalized growth,"locus YNL175C, strain NOP13, hits give low values",0.664 (active)
same,normalized growth,"locus YNL197C, strain WHI3, hits give low values",0.81 (active)
same,normalized growth,"locus YNL224C, strain SQS1, hits give low values",0.729 (active)
same,normalized growth,"locus YOR083W, strain WHI5 (second series), hits give low values",0.473 (active)
same,normalized growth,"locus YPL055C, strain LGE1, hits give low values",0.909
CC(=O)O[C@@](C)(CCC=C(C)C)C1CC=C(C)CC1 (stereo partly specified),normalized growth,"locus YAL013W, strain DEP1, hits give low values",1.02
same,normalized growth,"locus YAL021C, strain ccr4, hits give low values",1.01
same,normalized growth,"locus YAL026C, strain drs2, hits give low values",0.989
same,normalized growth,"locus YAL030W, strain snc1, hits give low values",0.987
same,normalized growth,"locus YBL061C, strain skt5, hits give low values",0.979
same,normalized growth,"locus YBR009C, strain hhf1, hits give low values",1.01
same,normalized growth,"locus YBR021W, strain FUR4, hits give low values",1.03
same,normalized growth,"locus YBR023C, strain chs3, hits give low values",0.986
same,normalized growth,"locus YBR171W, strain sec66, hits give low values",0.981
same,normalized growth,"locus YBR229C, strain ROT2, hits give low values",1.02
same,normalized growth,"locus YBR231C, strain swc5, hits give low values",0.996
same,normalized growth,"locus YBR279W, strain paf1, hits give low values",0.987
same,normalized growth,"locus YCL011C, strain gbp2, hits give low values",0.983
same,normalized growth,"locus YCL016C, strain dcc1, hits give low values",0.996
same,normalized growth,"locus YCL029C, strain bik1, hits give low values",0.992
same,normalized growth,"locus YCL069W, strain vba3, hits give low values",0.983
same,normalized growth,"locus YCR088W, strain abp1, hits give low values",0.983
same,normalized growth,"locus YDL005C, strain med2, hits give low values",0.978
same,normalized growth,"locus YDL035C, strain GPR1, hits give low values",1.01
same,normalized growth,"locus YDL040C, strain nat1, hits give low values",0.988
same,normalized growth,"locus YDL074C, strain BRE1, hits give low values",1.03
same,normalized growth,"locus YDL101C, strain DUN1, hits give low values",1.03
same,normalized growth,"locus YDL185W, strain tfp1, hits give low values",0.988
same,normalized growth,"locus YDL192W, strain arf1, hits give low values",1
same,normalized growth,"locus YDR001C, strain nth1, hits give low values",0.991
same,normalized growth,"locus YDR069C, strain doa4, hits give low values",0.966
same,normalized growth,"locus YDR101C, strain arx1, hits give low values",0.97
same,normalized growth,"locus YDR137W, strain rgp1, hits give low values",0.976
same,normalized growth,"locus YDR159W, strain sac3, hits give low values",0.982
same,normalized growth,"locus YDR162C, strain NBP2, hits give low values",1.05
same,normalized growth,"locus YDR195W, strain ref2",0.982
same,normalized growth,"locus YDR297W, strain sur2, hits give low values",0.974
same,normalized growth,"locus YDR318W, strain mcm21, hits give low values",0.997
same,normalized growth,"locus YDR334W, strain swr1, hits give low values",0.985
same,normalized growth,"locus YDR335W, strain msn5, hits give low values",0.986
same,normalized growth,"locus YDR388W, hits give low values",0.994
same,normalized growth,"locus YDR392W, strain spt3, hits give low values",0.973
same,normalized growth,"locus YDR502C, strain sam2, hits give low values",0.978
same,normalized growth,"locus YEL003W, strain gim4, hits give low values",0.993
same,normalized growth,"locus YEL037C, strain rad23, hits give low values",0.991
same,normalized growth,"locus YEL061C, strain CIN8 (second series), hits give low values",0.978
same,normalized growth,"locus YEL061C, strain CIN8, hits give low values",1.02
same,normalized growth,"locus YER015W, strain faa2, hits give low values",0.994
same,normalized growth,"locus YER016W, strain bim1, hits give low values",0.992
same,normalized growth,"locus YER110C, hits give low values",0.985
same,normalized growth,"locus YER111C, strain swi4, hits give low values",0.981
same,normalized growth,"locus YER155C, strain BEM2 (second series), hits give low values",1.01
same,normalized growth,"locus YER155C, strain BEM2, hits give low values",1.02
same,normalized growth,"locus YER167W, strain BCK2, hits give low values",1
same,normalized growth,"locus YFR010W, strain ubp6, hits give low values",0.973
same,normalized growth,"locus YGL078C, strain dbp3, hits give low values",0.995
same,normalized growth,"locus YGL086W, strain mad1, hits give low values",0.991
same,normalized growth,"locus YGL167C, strain pmr1, hits give low values",0.991
same,normalized growth,"locus YGL173C, strain kem1, hits give low values",0.984
same,normalized growth,"locus YGL227W, strain vid30, hits give low values",0.986
same,normalized growth,"locus YGL240W, strain doc1, hits give low values",0.992
same,normalized growth,"locus YGL248W, strain PDE1, hits give low values",1.05
same,normalized growth,"locus YGL253W, strain hxk2, hits give low values",0.987
same,normalized growth,"locus YGR078C, strain PAC10, hits give low values",1.05
same,normalized growth,"locus YGR135W, strain pre9, hits give low values",1.02
same,normalized growth,"locus YGR229C, strain SMI1, hits give low values",0.998
same,normalized growth,"locus YGR252W, strain gcn5, hits give low values",1.01
same,normalized growth,"locus YHR013C, strain ard1, hits give low values",1
same,normalized growth,"locus YHR027C, strain rpn1, hits give low values",0.983
same,normalized growth,"locus YHR030C, strain SLT2, hits give low values",1.02
same,normalized growth,"locus YHR079C, strain IRE1 (second series), hits give low values",0.985
same,normalized growth,"locus YHR094C, strain hxt1, hits give low values",1
same,normalized growth,"locus YHR129C, strain ARP1, hits give low values",1.02
same,normalized growth,"locus YHR142W, strain chs7, hits give low values",0.999
same,normalized growth,"locus YHR200W, strain rpn10, hits give low values",0.992
same,normalized growth,"locus YIL066C, strain RNR3, hits give low values",1.04
same,normalized growth,"locus YIL073C, strain SPO22, hits give low values",1
same,normalized growth,"locus YIL125W, strain kgd1, hits give low values",1
same,normalized growth,"locus YIR030C, strain dcg1, hits give low values",0.992
same,normalized growth,"locus YJL092W, strain hpr5, hits give low values",0.988
same,normalized growth,"locus YJL095W, strain BCK1 (second series), hits give low values",0.998
same,normalized growth,"locus YJL095W, strain BCK1, hits give low values",1.06
same,normalized growth,"locus YJL115W, strain asf1, hits give low values",0.989
same,normalized growth,"locus YJL129C, strain trk1, hits give low values",0.981
same,normalized growth,"locus YJL134W, strain LCB3, hits give low values",1.01
same,normalized growth,"locus YJL154C, strain vps35, hits give low values",0.984
same,normalized growth,"locus YJL164C, strain tpk1, hits give low values",0.994
same,normalized growth,"locus YJL166W, strain qcr8, hits give low values",0.983
same,normalized growth,"locus YJL168C, strain set2, hits give low values",0.999
same,normalized growth,"locus YJL187C, strain SWE1 (second series), hits give low values",1.04
same,normalized growth,"locus YJL187C, strain SWE1, hits give low values",0.991
same,normalized growth,"locus YJR043C, strain POL32, hits give low values",1.04
same,normalized growth,"locus YKL009W, strain mrt4, hits give low values",0.962
same,normalized growth,"locus YKL068W, hits give low values",0.997
same,normalized growth,"locus YKL085W, strain MDH1 (second series), hits give low values",0.994
same,normalized growth,"locus YKL085W, strain MDH1, hits give low values",0.994
same,normalized growth,"locus YKL160W, strain elf1, hits give low values",0.993
same,normalized growth,"locus YKL190W, strain CNB1, hits give low values",1.01
same,normalized growth,"locus YKR001C, strain vps1, hits give low values",0.987
same,normalized growth,"locus YKR026C, strain gcn3, hits give low values",0.99
same,normalized growth,"locus YKR091W, strain srl3, hits give low values",0.982
same,normalized growth,"locus YLL001W, strain dnm1, hits give low values",0.993
same,normalized growth,"locus YLL026W, hits give low values",0.985
same,normalized growth,"locus YLL041C, strain sdh2, hits give low values",1.01
same,normalized growth,"locus YLR027C, strain aat2, hits give low values",0.985
same,normalized growth,"locus YLR039C, strain RIC1, hits give low values",1.05
same,normalized growth,"locus YLR058C, strain SHM2, hits give low values",1.04
same,normalized growth,"locus YLR102C, strain apc9, hits give low values",0.986
same,normalized growth,"locus YLR221C, strain rsa3, hits give low values",0.972
same,normalized growth,"locus YLR258W, strain gsy2, hits give low values",1.01
same,normalized growth,"locus YLR262C, strain YPT6 (second series), hits give low values",0.959
same,normalized growth,"locus YLR262C, strain YPT6, hits give low values",1.04
same,normalized growth,"locus YLR268W, strain sec22, hits give low values",1
same,normalized growth,"locus YLR320W, strain mms22, hits give low values",0.975
same,normalized growth,"locus YLR330W, strain CHS5, hits give low values",1.03
same,normalized growth,"locus YLR342W, strain FKS1 (second series), hits give low values",1.09
same,normalized growth,"locus YLR342W, strain FKS1, hits give low values",0.974
same,normalized growth,"locus YLR357W, strain rsc2, hits give low values",0.951
same,normalized growth,"locus YLR370C, strain arc18, hits give low values",0.983
same,normalized growth,"locus YLR371W, strain rom2, hits give low values",0.997
same,normalized growth,"locus YLR384C, strain iki3, hits give low values",0.973
same,normalized growth,"locus YLR418C, strain cdc73, hits give low values",0.988
same,normalized growth,"locus YML016C, strain PPZ1, hits give low values",1.02
same,normalized growth,"locus YML032C, strain rad52, hits give low values",1.01
same,normalized growth,"locus YML120C, strain ndi1, hits give low values",0.985
same,normalized growth,"locus YML124C, strain tub3, hits give low values",0.992
same,normalized growth,"locus YMR058W, strain fet3, hits give low values",0.995
same,normalized growth,"locus YMR078C, strain ctf18, hits give low values",0.971
same,normalized growth,"locus YMR125W, strain sto1, hits give low values",0.983
same,normalized growth,"locus YMR129W, hits give low values",1
same,normalized growth,"locus YMR205C, strain PFK2, hits give low values",0.988
same,normalized growth,"locus YMR223W, strain ubp8, hits give low values",1.04
same,normalized growth,"locus YMR231W, strain pep5, hits give low values",0.994
same,normalized growth,"locus YMR263W, strain SAP30, hits give low values",1.04
same,normalized growth,[1],1.11
same,normalized growth,"locus YNL067W, strain RPL9B, hits give low values",1.04
same,normalized growth,"locus YNL071W, strain lat1, hits give low values",0.99
same,normalized growth,"locus YNL153C, strain GIM3, hits give low values",1.04
same,normalized growth,"locus YNL209W, strain ssb2, hits give low values",0.984
same,normalized growth,"locus YNL233W, strain BNI4, hits give low values",1.04
same,normalized growth,"locus YNL248C, strain rpa49, hits give low values",0.975
same,normalized growth,"locus YNL250W, strain rad50, hits give low values",1.01
same,normalized growth,"locus YNL271C, strain bni1, hits give low values",0.998
same,normalized growth,"locus YNL298W, strain CLA4, hits give low values",0.996
same,normalized growth,"locus YNL307C, strain MCK1, hits give low values",0.996
same,normalized growth,"locus YNL322C, strain KRE1 (second series), hits give low values",0.99
same,normalized growth,"locus YNR049C, strain mso1, hits give low values",1
same,normalized growth,"locus YNR052C, strain pop2, hits give low values",0.995
same,normalized growth,"locus YOL006C, strain TOP1, hits give low values",1.14
same,normalized growth,"locus YOL012C, strain htz1",0.898
same,normalized growth,"locus YOL147C, strain pex11, hits give low values",0.984
same,normalized growth,"locus YOR001W, strain rrp6, hits give low values",0.973
same,normalized growth,"locus YOR061W, strain CKA2, hits give low values",1.03
same,normalized growth,"locus YOR069W, strain VPS5, hits give low values",1.01
same,normalized growth,"locus YOR070C, strain gyp1, hits give low values",0.982
same,normalized growth,"locus YOR080W, strain dia2, hits give low values",0.991
same,normalized growth,"locus YOR083W, strain WHI5, hits give low values",0.999
same,normalized growth,"locus YOR106W, strain vam3, hits give low values",0.975
same,normalized growth,"locus YOR136W, strain idh2, hits give low values",0.988
same,normalized growth,"locus YOR144C, strain elg1, hits give low values",0.983
same,normalized growth,"locus YOR184W, strain ser1, hits give low values",0.962
same,normalized growth,"locus YOR265W, strain rbl2, hits give low values",1
same,normalized growth,"locus YOR270C, strain vph1, hits give low values",0.915
same,normalized growth,"locus YOR290C, strain snf2, hits give low values",0.989
same,normalized growth,"locus YOR316C, strain cot1, hits give low values",1.01
same,normalized growth,"locus YPL051W, strain arl3, hits give low values",1.01
same,normalized growth,"locus YPL078C, strain atp4, hits give low values",1.02
same,normalized growth,"locus YPL106C, strain sse1, hits give low values",1
same,normalized growth,"locus YPL240C, strain hsp82, hits give low values",0.974
same,normalized growth,"locus YPL241C, strain CIN2, hits give low values",1.01
same,normalized growth,"locus YPR119W, strain clb2, hits give low values",0.997
same,normalized growth,"locus YPR141C, strain kar3, hits give low values",0.997
same,normalized growth,"locus YPR163C, strain tif3, hits give low values",1
same,normalized growth,"locus YPR167C, strain met16, hits give low values",1
same,normalized growth,"strain wtn01, hits give low values",0.987
